Results reported in PubChem BioAssay (Tox21).
Results filed as inconclusive are left out. The source made the active and inactive calls. Unless noted, the call rests on the fitted dose curve; in most records, active means well fitted curve in the direction sought with a large enough effect in the repeat runs; inconclusive means weak or mixed curves; inactive means no such curve, though single readings can be large; an effect the other way counts as inactive or inconclusive.

Legend:
[1] = qHTS assay to identify small molecule agonists of the peroxisome proliferator-activated receptor delta (PPARd) signaling pathway - cell viability counter screen (AID 743211); further: nearly all actives have a fitted effect of over 55% in size
In short: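 Counter screen for cytotoxicity run in parallel with the PPARd reporter screen. Beta-lactamase reporter HEK293H cells exposed to compounds 17 h; ATP-based CellTiter-Glo luminescence quantified viability.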

[2] = target: Peroxisome proliferator-activated receptor delta (Homo sapiens) (UniProt Q03181); assay: qHTS assay to identify small molecule agonists of the peroxisome proliferator-activated receptor delta (PPARd) signaling pathway (AID 743212; calls by dose curve;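 further: HEK293H cells with PPARd UAS beta-lactamase reporter GeneBLAzer system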)
In short: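 Beta-lactamase reporter read by fluorescence (LiveBLAzer B/G FRET, 2 h, room temperature). Test agents, in DMSO, incubated at 37 C with PPARd-bla HEK293H cells.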

[3] = qHTS assay to identify small molecule antagonists of the peroxisome proliferator-activated receptor delta (PPARd) signaling pathway - cell viability counter screen (AID 743213); further: nearly all actives have a fitted effect of over 50% in size
In short: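 Viability counter-screen, qHTS format: PPARd-bla HEK293H, L165041 300 nM final, 17 h compound exposure at 37 C, CellTiter-Glo luminescence after 30 min RT.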

[4] = target: Peroxisome proliferator-activated receptor delta (Homo sapiens) (UniProt Q03181); assay: qHTS assay to identify small molecule antagonists of the peroxisome proliferator-activated receptor delta (PPARd) signaling pathway (AID 743215; active means well fitted inhibition curve with a large enough effect in the signal ratio in the repeat runs, not every such curve was filed as active; the % refers to the signal ratio;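 further: cells stimulated with agonist L165041 at 300 nM final during compound exposure; series mostly up to about 62 µM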)
In short: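 Agonist L165041 (300 nM final) added with compound to PPARd-bla HEK293H UAS-bla reporter cells; 17 h incubation at 37 C. Read-out: LiveBLAzer FRET substrate, 2 h at room temperature, fluorescence intensity.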

[5] = qHTS assay to identify small molecule agonists of the farnesoid-X-receptor (FXR) signaling pathway - cell viability counter screen (AID 743218); further: nearly all actives have a fitted effect of over 45% in size
In short: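 Viability counter screen in the same wells: CellTiter-Glo luminescence, 30 min room-temperature incubation, measured after the beta-lactamase read. Cells were GeneBLAzer FXR-UAS-bla HEK 293T, compound-treated 16 h at 37C.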

[6] = qHTS assay to identify small molecule antagonists of the farnesoid-X-receptor (FXR) signaling pathway - cell viability counter screen (AID 743221; active means well fitted cell-killing curve with a large enough effect in the repeat runs, not every such curve was filed as active; further: nearly all actives have a fitted effect of over 50% in size)
In short: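 Multiplexed counter screen: viability of FXR-bla HEK 293T cells under agonist stimulation by chenodeoxycholic acid (50 uM, final) and test compound for 16 h at 37 C, measured by CellTiter-Glo luminescence in the reporter wells.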

[7] = target: Vitamin D3 receptor (Homo sapiens) (UniProt P11473); assay: qHTS assay to identify small molecule agonists of the vitamin D receptor (VDR) signaling pathway (AID 743222; calls by dose curve)
In short: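 Agonist mode, beta-lactamase reporter: fluorescence from LiveBLAzer B/G FRET substrate (2 h, room temperature) read after 16 h compound treatment at 37 C of VDR-bla cells, which were pre-incubated 4 h after seeding.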

[8] = target: Vitamin D3 receptor (Homo sapiens) (UniProt P11473); assay: qHTS assay to identify small molecule antagonists of the vitamin D receptor (VDR) signaling pathway (AID 743223; active means well fitted inhibition curve with a large enough effect in the signal ratio in the repeat runs, not every such curve was filed as active; the % refers to the signal ratio)
In short: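 Cells carrying a VDR-driven beta-lactamase reporter (VDR-bla) were co-treated with compound and 3 nM final 1alpha,25-dihydroxyvitamin D3 for 16 h at 37C; reporter activity was measured as FRET substrate fluorescence after 2 h at room temperature.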

[9] = qHTS assay to identify small molecule agonists of the vitamin D receptor (VDR) signaling pathway - cell viability counter screen (AID 743224); further: series mostly up to about 63 µM; nearly all actives have a fitted effect of over 50% in size
In short: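 Counter screen run in the same wells as the VDR-bla reporter assay: CellTiter-Glo luminescence, 30 min at room temperature, after 16 h compound treatment at 37C of cells pre-plated for 4 h.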

[10] = qHTS assay to identify small molecule agonists of the NFkB signaling pathway (AID 1159509; active means well fitted curve in the direction sought with a large enough effect in the signal ratio in the repeat runs, not every such curve was filed as active; the % refers to the signal ratio; further: series mostly up to about 61 µM)
In short: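 Beta-lactamase reporter assay run in quantitative high-throughput format on an NF-kB-responsive ME-180 line, with 5 hr compound treatment and a FRET-based blue/green fluorescence readout.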

[11] = qHTS assay to identify small molecule agonists of the NFkB signaling pathway - cell viability counter screen (AID 1159515; calls by dose curve; further: series mostly up to about 61 µM; nearly all actives have a fitted effect of over 55% in size)
In short: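 Read by CellTiter-Glo luminescence (30 min, room temperature) in the wells also used for the beta-lactamase FRET read. ME-180 NFkB-bla cells at 2,000 per well were plated overnight, then exposed to compound for 5 hr at 37 C.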

[12] = qHTS assay to identify small molecule agonists of the endoplasmic reticulum stress response signaling pathway (AID 1159516; active means well fitted activation curve with a large enough effect in the signal ratio in the repeat runs, not every such curve was filed as active; the % refers to the signal ratio)
In short: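 Ratiometric FRET readout (405 nm excitation; 460 and 530 nm emission) of a beta-lactamase gene driven by the ER stress response element, after 2 hr substrate loading. HeLa ESRE-bla cells were seeded overnight and treated with compounds for only 5 hr at 37 C.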

[13] = qHTS assay to identify small molecule agonists of the endoplasmic reticulum stress response signaling pathway - cell viability counter screen (AID 1159517; calls by dose curve; further: series mostly up to about 61 µM; nearly all actives have a fitted effect of over 50% in size)
In short: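 Cytotoxicity of test compounds toward ESRE-bla HeLa cells was assessed after 5 hr exposure. The luminescent CellTiter-Glo signal was measured 30 min after reagent addition.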

[14] = qHTS assay to identify small molecule antagonists of the retinoid-related orphan receptor gamma (ROR-gamma) signaling pathway - cell viability counter screen (AID 1159520); further: nearly all actives have a fitted effect of over 50% in size
In short: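 Tet-on ROR gamma CHO cells (1,000/well) were plated 4 hr, given compounds in DMSO for 2 hr at 37 C, then induced with 1 uM final doxycycline for 16 hr. Viability was read as ATP by CellTiter-Glo luminescence after 30 min.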

[15] = target: Nuclear receptor ROR-gamma (Homo sapiens) (UniProt P51449); assay: qHTS assay to identify small molecule antagonists of the retinoid-related orphan receptor gamma (ROR-gamma) signaling pathway (AID 1159521)
In short: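 Cells were plated, rested 4 h at 37 C, exposed to compounds for 2 h, then given 1 uM final doxycycline hyclate to induce RORγ expression. After 16 h, ONE-Glo luminescence from the ROR response element reporter was measured.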

[16] = qHTS assay to identify small molecule agonists of the AP-1 signaling pathway - cell viability counter screen (AID 1159525; calls by dose curve; further: nearly all actives have a fitted effect of over 55% in size)
In short: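 Each titration point was normalised to DMSO and tetra n-octyl ammonium bromide controls. The read was Cell Titer Glo luminescence after 30 min at RT, following 5 h compound exposure of ME-180 AP-1-bla cells at 37 °C.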

[17] = qHTS assay to identify small molecule antagonists of the vitamin D receptor (VDR) signaling pathway - cell viability counter screen (AID 743225); further: nearly all actives have a fitted effect of over 50% in size
In short: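 HEK293T VDR-bla; cpd + 1a,25-(OH)2D3 3 nM final, 16 h 37C/5% CO2; B/G FRET substrate 2 h RT; then CellTiter-Glo 30 min RT, luminescence.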

[18] = qHTS assay to identify small molecule agonists of the AP-1 signaling pathway (AID 1159526; calls by dose curve)
[19] = target: Bile acid receptor (Homo sapiens) (UniProt Q96RI1); assay: qHTS assay to identify small molecule antagonists of the farnesoid-X-receptor (FXR) signaling pathway (AID 743217; active means well fitted inhibition curve with a large enough effect in the signal ratio in the repeat runs, not every such curve was filed as active; the % refers to the signal ratio)
In short: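 Antagonist mode: chenodeoxycholic acid at 50 uM final stimulates a UAS-driven beta-lactamase reporter in HEK 293T FXR-bla cells during 16 h, 37C compound exposure. Read-out is FRET substrate fluorescence after 2 h at room temperature.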

[20] = target: Bile acid receptor (Homo sapiens) (UniProt Q96RI1); assay: qHTS assay to identify small molecule agonists of the farnesoid-X-receptor (FXR) signaling pathway (AID 743220; active means well fitted activation curve with a large enough effect in the signal ratio in the repeat runs, not every such curve was filed as active; the % refers to the signal ratio)
In short: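 FXR-UAS-bla HEK 293T cells carrying a UAS-driven beta-lactamase reporter were plated for 5 h at 37C/5% CO2, then exposed to DMSO-dissolved Tox21 10K compounds for 16 h at 37C. A LiveBLAzer B/G FRET substrate was loaded for 2 h at room temperature before fluorescence reading.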

Measured: Potency

Chain of Peroxisome proliferator-activated receptor delta (Homo sapiens) (Q03181 whole entry, looked up): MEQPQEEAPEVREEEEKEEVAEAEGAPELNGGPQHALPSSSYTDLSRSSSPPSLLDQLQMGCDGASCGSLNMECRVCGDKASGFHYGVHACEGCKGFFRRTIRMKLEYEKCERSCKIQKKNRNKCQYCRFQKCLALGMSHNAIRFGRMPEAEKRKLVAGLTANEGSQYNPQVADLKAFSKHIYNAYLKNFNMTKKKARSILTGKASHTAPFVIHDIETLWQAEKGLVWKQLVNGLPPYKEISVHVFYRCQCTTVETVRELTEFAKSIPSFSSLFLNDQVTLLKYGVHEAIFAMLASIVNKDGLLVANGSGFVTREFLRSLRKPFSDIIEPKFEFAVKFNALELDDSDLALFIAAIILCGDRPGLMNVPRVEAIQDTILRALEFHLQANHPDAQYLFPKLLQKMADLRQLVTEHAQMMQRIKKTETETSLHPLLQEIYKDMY
Chain of Bile acid receptor (Homo sapiens) (Q96RI1 whole entry, looked up): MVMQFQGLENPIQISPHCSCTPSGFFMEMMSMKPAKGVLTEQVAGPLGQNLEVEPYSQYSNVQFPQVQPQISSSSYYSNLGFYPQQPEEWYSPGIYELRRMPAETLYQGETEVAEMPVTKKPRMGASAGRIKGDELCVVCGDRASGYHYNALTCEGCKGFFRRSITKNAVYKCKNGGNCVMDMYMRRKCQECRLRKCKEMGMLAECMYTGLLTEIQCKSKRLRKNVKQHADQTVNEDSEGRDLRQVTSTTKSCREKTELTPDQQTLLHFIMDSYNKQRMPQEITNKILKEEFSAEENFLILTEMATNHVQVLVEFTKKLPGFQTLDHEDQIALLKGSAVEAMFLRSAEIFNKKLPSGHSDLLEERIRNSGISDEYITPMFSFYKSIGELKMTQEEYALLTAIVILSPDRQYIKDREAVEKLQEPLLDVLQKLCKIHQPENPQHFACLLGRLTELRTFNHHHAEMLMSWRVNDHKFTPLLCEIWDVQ
Chain of Vitamin D3 receptor (Homo sapiens) (P11473 whole entry, looked up): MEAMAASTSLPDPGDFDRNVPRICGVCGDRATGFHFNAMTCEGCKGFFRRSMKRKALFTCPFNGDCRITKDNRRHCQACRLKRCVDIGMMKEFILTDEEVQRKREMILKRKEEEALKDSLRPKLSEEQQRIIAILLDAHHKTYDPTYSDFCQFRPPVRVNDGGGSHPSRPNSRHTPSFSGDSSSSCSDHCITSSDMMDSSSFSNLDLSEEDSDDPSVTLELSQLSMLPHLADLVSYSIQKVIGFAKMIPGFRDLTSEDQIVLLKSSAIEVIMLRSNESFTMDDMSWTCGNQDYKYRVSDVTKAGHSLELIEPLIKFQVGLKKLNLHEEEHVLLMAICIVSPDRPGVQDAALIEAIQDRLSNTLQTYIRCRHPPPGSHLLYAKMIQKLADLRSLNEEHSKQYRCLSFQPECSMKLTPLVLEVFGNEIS

CN1CCC[C@@H]1Cc1c[nH]c2ccc(CCS(=O)(=O)c3ccccc3)cc12
inactive: [1] | [2] | [3] | [4] | [5] | [6] | [7] | [8] | [9] | [10] | [11] | [12] | [13] | [14] | [15] | [16]

COc1ccc2nc(NC(=O)Nc3ccccc3)sc2c1
inactive: [1] | [3] | [5] | [6] | [7] | [8] | [9] | [17] | [10] | [11] | [12] | [13] | [14] | [15] | [16]

CC(C)OC(C)C
inactive: [1] | [2] | [3] | [4] | [5] | [6] | [7] | [8] | [9] | [17] | [10] | [11] | [12] | [13] | [14] | [15] | [18]

CN1CCN(N)CC1
inactive: [1] | [2] | [4] | [19] | [5] | [20] | [6] | [9] | [17] | [10] | [11] | [12] | [13] | [14] | [15] | [18]

CCCCOc1cc(C(=O)NCCN(CC)CC)c2ccccc2n1
inactive: [5] | [6] | [9] | [10] | [11] | [12] | [13] | [14] | [15] | [16]

CCOC(=O)C1CC(=O)C(=C(O)C2CC2)C(=O)C1 (centres undefined)
inactive: [1] | [2] | [3] | [4] | [19] | [5] | [20] | [6] | [7] | [8] | [9] | [17] | [10] | [11] | [12] | [13] | [14] | [15] | [18]

Cc1nc(-c2ccccn2)ncc1C(=O)Nn1cc(C)c2cc(F)ccc21
inactive: [2] | [3] | [19] | [5] | [6] | [7] | [8] | [9] | [17] | [10] | [11] | [12] | [13] | [14] | [15] | [16]

CO[C@@]1(NC(=O)CSCC#N)C(=O)N2C(C(=O)O)=C(CSc3nnnn3C)CS[C@@H]21
inactive: [1] | [2] | [4] | [5] | [7] | [9] | [10] | [11] | [12] | [13] | [14] | [15] | [18]

CC(=O)Oc1cc(C(C)C)c(OCCN(C)C)cc1C
inactive: [1] | [5] | [6] | [8] | [9] | [10] | [11] | [12] | [13] | [14] | [15] | [16]
